Experimental data from PubChem BioAssay.

Assay: small-molecule microarray binders of probe aCHRDL2, primary screen, biochemical, biotinylated probe, 635/667 nm fluorescence (AID 1100)
Conditions: higher = more signal

SMILES | composite z-score
COc1ccc([Si](C)(C)[C@H]2[C@H](CC(=O)N3CCC[C@H]3CO)O[C@@]3(C(=O)N(Cc4cccc(N5C(=O)COc6ccccc65)c4)c4ccccc43)[C@@H]2C)cc1 | -0.364
CC(=O)OC[C@H]1O[C@H](C#CCCCc2ccccc2)C=C[C@@H]1OC(C)=O | -0.33
CC(C)[C@H](NC(=O)OC(C)(C)C)[C@@H](O)CC(=O)OC(C)(C)C | -0.215
COCCCNC(=O)[C@]1(CCC(=O)OC(C)(C)C)N=C(c2ccc(OCCCO)cc2)O[C@@H]1c1ccccc1N=[N+]=[N-] | 0.999
C[C@@H]1C=CCC(=O)OC[C@H](C)C(=O)N[C@@H](C)C(=O)OC1 | -0.791
COC(=O)[C@@]1(Cc2ccc(F)cc2)[C@H]2c3cc(C(=O)N(C)C)n(Cc4ccc(OC)c(OC)c4)c3C[C@H]2CN1C(=O)c1ccccc1 | 0.43
CCCCCN1CC=CC23O[C@@H]4C=CCOC(=O)[C@@H]4[C@H]2C(=O)N(CCCCCCO)[C@@H]3C1=O (stereo partly drawn) | 0.734
COc1ccc(O[C@H]2C=C[C@@H](c3ccccc3)O[C@@H]2COC(=O)CCC(C)=NO[C@H](C)c2cn([C@@H]3COC[C@H]3O)nn2)cc1 | -0.791
C#C[C@@H]1Oc2ccccc2S(=O)(=O)N2CCC[C@H]12 | -0.246
CC(C)(C)OC(=O)CC[C@]1(C(N)=O)COC(c2ccc(OCCCO)cc2)=N1 | 1.38
COc1ccc(O[C@H]2C=C[C@@H](c3ccccc3)O[C@@H]2COC(=O)CCC(C)=NOC[C@@H](C)[C@H](OCc2ccccc2)C(C)C)cc1 | -0.529
Cc1ccc(F)cc1S(=O)(=O)N[C@@H]1CCN(Cc2ccc(CC(C)C)cc2)C1 | -0.24
CCc1cc2c(nc1CC)CCN(CCC(C)=NOC(C)CN1CCCc3nc(C)c(C)cc31)C2 (stereo not drawn) | -0.242
Cc1ccc(S(=O)(=O)N[C@@H]2COC(=O)[C@H](C)COC(=O)CC=C[C@H]2C)cc1 | -0.589
O=C1C[C@@H](O)[C@@H](O)[C@@H]2[C@@H]3C(=O)N(Cc4ccc5c(c4)OCO5)C(=O)[C@@H]3CC[C@@H]12 | -0.562
CN1C(=O)[C@@]2(CCC(=O)OC(C)(C)C)N=C(c3ccc(OCCCO)cc3)O[C@H]2c2ccccc21 | 0.457
COCCOC(=O)N1C(=O)[C@@]2(c3cc(C#CC4(O)CCCCCC4)ccc31)[C@H](C(=O)N1CCN(c3ncccn3)CC1)[C@H]1C(=O)O[C@H](c3ccccc3)[C@H](c3ccccc3)N1[C@@H]2c1ccc(OCCO)cc1 | -0.0616
CCOC(=O)[C@H](CC(C)C)NC(=O)CCC1CC(OC(=O)NCc2cccc3ccccc23)CC2(CCCC(COC(=O)NCCc3ccccc3OC)O2)O1 (stereo partly drawn) | -0.39
COC(=O)[C@H](C)NC(=O)CCC1CC(OC(=O)NCc2cccc3ccccc23)CC2(CCCC(COC(=O)NCCc3ccc(Cl)cc3)O2)O1 (stereo partly drawn) | -0.444
O[C@@H](Cc1ccccc1)[C@H]1C2C=CCCC(c3ccccc3)=C2CN1Cc1cccc(Cl)c1 (stereo partly drawn) | 0.7
O=C1[C@H]2[C@H]3[C@H](O)[C@H](O)CC(=NO[C@@H]4O[C@H](CO)[C@@H](O)[C@H](O)[C@H]4O)[C@@H]3CC[C@H]2C(=O)N1Cc1ccccc1 | -0.269
COCCOC(=O)N1C(=O)[C@@]2(c3cc(C#CCNC(N)=O)ccc31)[C@H](c1ccccc1OCCO)N1[C@H](c3ccccc3)[C@H](c3ccccc3)OC(=O)[C@H]1[C@@H]2C(=O)N1CCN(c2ncccn2)CC1 | 0.702
O=C1[C@H]2[C@H]3[C@H](O)[C@H](O)CC(=NO[C@@H]4O[C@H](CO)[C@@H](O)[C@H](O)[C@H]4O)[C@H]3CC[C@H]2C(=O)N1Cc1ccccc1 | -0.752
CC(C)(C)N1C(=O)[C@H]2[C@H]3[C@H](O)[C@H](O)CC(=NO[C@@H]4O[C@H](CO)[C@@H](O)[C@H](O)[C@H]4O)[C@@H]3CC[C@H]2C1=O | -0.854
O=C1[C@H]2[C@H]3[C@H](O)[C@H](O)CC(=NO[C@@H]4O[C@H](CO)[C@@H](O)[C@H](O)[C@H]4O)[C@H]3CC[C@H]2C(=O)N1C1CCCCC1 | -0.0589
CC[C@@H](c1ccccc1)n1c(=O)n2n(c1=O)[C@H]1[C@H](O)[C@@H]3O[C@@H]3C(=NOCC(C)C)[C@H]1CC2 | -0.532
CCCC[C@@H](O)C1=C(C)C[C@H]2C(=O)N(Cc3ccccc3)C(=O)[C@H]2[C@H]1CO | -0.494
CC(C)=C1C(=O)C(c2ccccc2)=C2CN3C(=O)N(CCc4ccccc4)C(=O)[C@]3(Cc3ccc(F)cc3)[C@H]21 | 1.21
